High-throughput results: PubChem BioAssay, Broad Institute
This is a sample that favours compounds with a hit; in the whole collection about 0.46% have one here.
PglD DTNB: C. jejuni PglD acetyltransferase inhibitors, primary screen, biochemical, DTNB colorimetric, single point. UDP-N-acetylbacillosamine N-acetyltransferase PglD (Campylobacter jejuni). purified PglD enzyme, DTNB colorimetric CoA detection. inhibition, % at 12.5 µM. 360,000 tested, 0.098% active; in the data active = inhibition above about 16%, passing the limit was not always enough
PDI inh: inhibitors of human PDI, primary screen, biochemical, turbidity, single point, plate reader; PDI insulin aggregation turbidity, A650, 90 min; inhibition, % at 10 µM; 350,000 tested, 0.052% active; AID 588391, 2011;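 active = mean inhibition across replicates of 30% or more, whatever share of single replicates reach that level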
PGC1a acetyl inh: inhibitors of PGC1a acetylation signal, primary screen, cell-based, U2OS, AlphaScreen, inhibitor mode. AlphaScreen anti-acetyl-lysine; with virally co-expressed GCN5 acetyltransferase. inhibition, % at 15.6 µM. 350,000 tested, 0.17% active. AID 651687, 2012;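 active = every replicate shows inhibition of at least 40%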;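 note: 0% = neutral control wells and 100% = positive control wells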
CaV13 ICDI inh: Disruptors of the CACNA1D IQ motif to Ca2+-dependent inactivation inhibitor domain association, primary screening, Förster resonance energy transfer in intact living …; HEK cells, CFP/YFP FRET ICDI-IQ, plate reader, 10 min; percent FRET-ratio fall versus neutral wells; inhibition, % at 12.3 µM; 340,000 tested, 0.098% active; AID 743397;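 active = mean replicate inhibition of at least 30% and at least 1% of replicates passing that level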;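 note: 0% = median of the neutral control wells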
ERp5 inh: inhibitors of ERp5-driven insulin aggregation, primary screen, biochemical, turbidity, absorbance 650 nm, single point | 90 min | 350,000 tested, 0.05% active | AID 651711, 2012 | inhibition, % at 9.99 µM | Protein disulfide-isomerase A6 (Homo sapiens), Q15084;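 active = mean replicate inhibition above about 25%, with every replicate also reaching it, limit read from the data, passing the limit was not always enough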
ERAP1 inh: human ERAP1 aminopeptidase inhibitors, primary screen, biochemical, single point, plate reader; Endoplasmic reticulum aminopeptidase 1 (Homo sapiens), Q9NZ08; recombinant ERAP1, Leu-AMC fluorescence, 60 min; inhibition, % at 10.7 µM; 340,000 tested, 0.15% active; AID 652197, 2013;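 active = mean replicate inhibition of at least 30%, or all replicates individually reaching that 30% level; inactive = mean below 30% and not every replicate reaching it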;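 note: 0% = neutral control wells and 100% = L-leucinethiol positive control wells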
Target sequence (Q9NZ08 whole entry, looked up): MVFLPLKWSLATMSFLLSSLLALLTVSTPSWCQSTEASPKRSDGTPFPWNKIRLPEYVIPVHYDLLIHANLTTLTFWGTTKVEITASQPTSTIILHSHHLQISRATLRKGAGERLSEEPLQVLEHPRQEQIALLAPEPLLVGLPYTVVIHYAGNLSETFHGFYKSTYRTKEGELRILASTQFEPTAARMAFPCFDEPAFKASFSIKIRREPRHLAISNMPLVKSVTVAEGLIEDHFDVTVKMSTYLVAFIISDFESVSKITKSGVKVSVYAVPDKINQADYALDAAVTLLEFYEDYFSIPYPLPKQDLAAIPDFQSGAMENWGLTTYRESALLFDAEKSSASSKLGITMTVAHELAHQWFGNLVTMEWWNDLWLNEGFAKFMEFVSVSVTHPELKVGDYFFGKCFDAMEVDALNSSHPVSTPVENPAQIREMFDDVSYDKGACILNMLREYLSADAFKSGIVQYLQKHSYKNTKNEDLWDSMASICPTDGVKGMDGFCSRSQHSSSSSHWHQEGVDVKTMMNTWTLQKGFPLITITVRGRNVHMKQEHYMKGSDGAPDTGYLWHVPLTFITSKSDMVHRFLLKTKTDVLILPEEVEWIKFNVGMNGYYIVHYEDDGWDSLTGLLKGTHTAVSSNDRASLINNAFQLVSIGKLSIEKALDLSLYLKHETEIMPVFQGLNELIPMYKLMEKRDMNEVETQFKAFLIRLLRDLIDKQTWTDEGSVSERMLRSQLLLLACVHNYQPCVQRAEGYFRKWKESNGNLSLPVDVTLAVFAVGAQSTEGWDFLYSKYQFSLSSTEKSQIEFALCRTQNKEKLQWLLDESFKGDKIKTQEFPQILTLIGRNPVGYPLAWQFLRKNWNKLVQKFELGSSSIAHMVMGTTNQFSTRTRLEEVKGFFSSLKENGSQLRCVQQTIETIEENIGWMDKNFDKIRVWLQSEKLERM
Starred values were filed as active, the others as inactive; x = not tested or not shown; + = active, no number.

SMILES	PglD DTNB	PDI inh	PGC1a acetyl inh	CaV13 ICDI inh	ERp5 inh	ERAP1 inh
C[C@H](CO)N1C[C@H](C)[C@H](CN(C)C(=O)Nc2ccccc2)Oc2ncccc2C1=O	0	x	11	x	22	49*
Cc1ccc(S(=O)(=O)Nc2ccc3c(c2)CC(=O)N([C@H](C)CO)C[C@@H](C)[C@@H](CN(C)S(=O)(=O)c2ccc(F)cc2)O3)cc1	0	x	-4	x	x	x
O=C1c2ccccc2C(=O)c2c(Nc3ccc(CCO)cc3)ccc(O)c21	2	-3	1	-4	3	2
CO[C@@H]1CN(C)C(=O)c2cc(NC(C)=O)ccc2OC[C@@H](C)N(S(=O)(=O)c2cn(C)cn2)C[C@@H]1C	1	x	7	x	7	0
CCCCn1c(SCC(=O)N2CC(C)CC(C)C2)nc2cc(S(N)(=O)=O)ccc21 (stereo not given)	2	-2	3	-8	x	x
COc1ccc([C@H]2C=C(C(=O)N3CCCCC3)O[C@@H](OCc3ccc(CO)cc3)C2)cc1	1	x	2	x	0	-3
O=S(=O)(Nc1cc(Sc2ncn[nH]2)c(O)c2ccccc12)c1ccccc1	x	-5	72*	6	-4	56*
CC(C)(C)[C@H]1CCC(=O)N([C@H](CSc2ccccc2)Cc2ccccc2)CC1	5	2	6	34*	0	3
O=C(O)CN1C(=O)/C(=C\c2ccccc2OCc2ccc(F)cc2)SC1=S	-2	13	-8	-19	3	32*
O=C(CSc1nc2nn(-c3ccccc3)c(=O)c-2c2n1CCCCC2)c1ccc(O)c(O)c1	-1	53*	-4	x	x	x
CN1CCc2c(sc(NC(=O)c3cc(Cl)sc3Cl)c2C(N)=O)C1	-1	x	-15	+	4	3
CC1(C)CC(=O)C=C(NCc2ccco2)C1	x	7	40*	0	x	x
C=C1C(=O)[C@]23C[C@H]1CCC2[C@@]1(C)C(C[C@@H]3O)[C@](C)(C(=O)OC)CC[C@@H]1OC(C)=O (stereo not given in full)	-2	x	103*	-5	3	6
Nc1nn(-c2ccccc2)nc1C(=O)OCc1ccccc1	-1	11	72*	-3	2	-1
O=C(CSc1ccccn1)Nc1cccc2ccccc12	2	3	2	-4	3	88*
O=C(Nc1ccccc1)N[C@H]1CC[C@H](CCNS(=O)(=O)c2ccccc2F)O[C@@H]1CO	2	x	-1	x	-1	-5
CC(C)NC(=O)N(C)C[C@H]1Oc2cc(C#Cc3ccc(F)cc3)ccc2S(=O)(=O)N([C@@H](C)CO)C[C@@H]1C	0	x	-8	x	-4	-1
O=C(CSc1nnc2ccc(-c3ccc(F)cc3)nn12)N1CCCC1	x	-1	16	-4	-5	34*
CCC(C)n1c(=N)c(C#N)cc2c(=O)n3cccc(C)c3nc21 (stereo not given)	x	2	3	+	2	-6
O=[N+]([O-])c1ccccc1S(=O)(=O)N1CCN(Cc2ccc(OCCO)cc2)CC1	-3	x	8	x	-2	2
N#CC(C#N)=C1C=CC=CN1/C(=C\c1ccco1)C(=O)c1ccccc1	x	16	x	-3	-3	4
CSc1nc2nccc(/C=C\c3ccccc3)n2n1	1	0	50*	-6	x	x
C=CC[C@]1(C(=O)NCc2ccccc2)COC(c2ccc(OCCCO)cc2)=N1	-1	x	-12	x	2	-2
C[C@@H]1CN([C@@H](C)CO)C(=O)c2ccccc2-c2ccccc2CO[C@@H]1CN(C)S(=O)(=O)c1ccccc1F	-2	x	9	x	5	1
CNC(=O)C[C@H]1CC[C@H]2[C@H](COc3ccc(NC(=O)c4cccs4)cc3C(=O)N2C)O1	0	x	9	x	x	x
SMILES	PglD DTNB	PDI inh	PGC1a acetyl inh	CaV13 ICDI inh	ERp5 inh	ERAP1 inh
Cc1cc(NS(=O)(=O)c2ccc(NC(=O)COc3c(C)cc(Br)cc3C)cc2)no1	-6	-12	85*	-2	5	6
CC(C)CCn1c(CN2CC(C)OC(C)C2)nc2c1c(=O)n(C)c(=O)n2C (stereo not given)	2	x	7	37*	0	0
Cc1ccc(N(CC2CO2)S(=O)(=O)c2ccccc2[N+](=O)[O-])cc1 (stereo not given)	-3	2	-7	-4	1	-3
C=CCn1c(SCC(=O)N2CC(C)OC(C)C2)nnc1-c1ccncc1 (stereo not given)	4	4	-3	-4	-11	49*
CCCC(=O)N1CCC2(CC1)CN(C(=O)CC)[C@H](CO)c1c2c2ccc(OC)cc2n1C	x	x	0	x	-5	-4
C[C@@H]1CN([C@H](C)CO)C(=O)c2cc(NC(=O)Nc3cccc4ccccc34)ccc2O[C@@H]1CN(C)C(=O)Nc1cccc2ccccc12	1	x	9	x	33*	1
CO[C@H]1CN(C)C(=O)c2ccc(NS(=O)(=O)c3cccc(F)c3)cc2OC[C@H](C)N(Cc2cc(F)ccc2F)C[C@@H]1C	1	x	-12	x	0	-3
CCCN1C[C@@H](C)[C@@H](OC)CN(C)C(=O)c2ccc(NC(=O)c3ccccc3F)cc2OC[C@@H]1C	1	x	-1	x	4	x
Cc1[nH]nc2ncc(C(=O)c3ccccc3O)cc12	4	1	45*	-5	x	x
C[C@H](NC(=O)[C@@H]1[C@@H](CO)[C@@H]2Cn3c(cccc3=O)[C@@H]2N1C(=O)C1CC1)c1ccccc1	-5	x	9	x	6	0
C[C@@H]1O[C@@H](OC[C@H]2O[C@@H](Oc3c(-c4ccc(O)c(O)c4)oc4cc(O)cc(O)c4c3=O)[C@H](O)[C@@H](O)[C@@H]2O)[C@H](O)[C@H](O)[C@H]1O	-4	58*	12	-6	1	2
CC1(C)CC(=O)C2=C(C1)OC1=C(C(=O)CC(C)(C)C1)C2c1ccc(O)c([N+](=O)[O-])c1	x	-4	x	-2	-13	-2
C[C@@H](CN1C2=NC[C@H](Cc3ccc(O)cc3)N2C[C@H]1Cc1ccc(O)cc1)NC(=O)CCC1CCCCC1	5	47*	-10	-5	-1	x
CC(C)n1c(=O)[nH]c2ccccc21	4	-4	-2	-8	-4	-1
O=C(Nc1ccc(OCC(=O)N2CCOCC2)cc1)Nc1cccc(Cl)c1	x	-2	12	-2	3	-24
Cc1cccn2c(=O)c3cc(C(=O)NCc4cccnc4)c(=N)n(CC4CCCO4)c3nc12 (stereo not given)	-1	3	x	27	3	86*
CCCCCCCCCCCCCCC(O)C[N+](C)(CCO)CCO (stereo not given)	x	24	-4	-5	7	64*
CCNC(=O)C[C@@H]1CC[C@@H]2[C@H](COC[C@@H](O)CN2C(=O)c2ccccn2)O1	-1	x	2	x	-6	0
COCc1cc(C)nc(SCC(=O)Oc2ccc(Cl)cc2)c1C#N	x	6	9	47*	2	0
